Activity calls are given as the source filed them. The calls were made as follows: active = hit-call score of the fitted dose curve at least 0.9, where 1 is the maximum; inactive = score below 0.9.
Assay: Tanguay_ZF_120hpf_DP24: Oregon State University Tanguay Lab 24 Hour Post-fertilization zebrafish Assay for Delayed Development (AID 2284390)
Experimental: Tanguay_ZF_120hpf is a whole embryo, multiplexed endpoint assay using zebrafish larvae exposed for 120 hours post fertilization on a 96-well plate.Tanguay_ZF_120hpf_DP24 is […] measured or calculated from the Tanguay_ZF_120hpf assay. It is designed to make measurements of zebrafish development as detected with brightfield microscopy of developing zebrafish embryos.Data from the assay component Tanguay_ZF_120hpf_DP24 was analyzed into 1 assay endpoints. This assay endpoint, Tanguay_ZF_120hpf_DP24, was analyzed in the positive analysis fitting direction relative to DMSO as the negative control and baseline of activity. Using a type of morphology reporter, gain-of-signal activity can be used to understand changes in developmentals as they relate to the whole embryo. To generalize the intended target to other relatable targets, this assay endpoint is annotated to the zebrafish development intended target family, where the subfamily is embryonic morphogenesis.
Zebrafish husbandry: Tropical 5D wild-type adult zebrafish were housed in at an approximate density of 1000 per 100 gallon tank at the Sinnhuber Aquatic Research Laboratory, Oregon State University, Corvallis, OR. Each tank was kept at standard laboratory conditions of 28C on a 14-h light/10-h dark photoperiod in fish water consisting of reverse osmosis water supplemented with a commercially available salt (Instant Ocean). Spawning funnels were placed into the tanks the night prior, and embryos were collected and staged. To increase bioavailability, the chorion was enzymatically removed using pronase (63.6mg/ml, >/= 3.5U/mg, Sigma-Aldrich: P5147) at 4 hours post fertilization (hpf) using a custom automated dechorionator.Chemical exposures: Six hpf dechorionated embryos were placed 1 embryo per well in a 96-well plate prefilled with 90 ul of EM using automated embryo placement systems (AEPS). Ten microliters of each row of dilution plate 2 was added to 2 exposure plates. The final DMSO concentration used was 0.64% (vol/vol). Thirty-two embryos were also exposed to 5uM trimethyltin chloride (positive control). Plates were sealed to prevent evaporation and foil covered to reduce light exposure and kept in a 28C incubator. Embryos were statically exposed until 120 hpf. At 24 hpf, embryos were assessed for photomotor response using a custom photomotor response analysis tool (PRAT) and for developmental toxicity endpoints (MO24: mortality at 24 hpf, DP: developmental progression, SM: spontaneous movement, and NC: notochord distortion). At 120 hpf, locomotor activity was measured using Viewpoint Zebralab and assessed for 13 endpoints. Zebrafish acquisition and analysis program (ZAAP), a custom program designed to inventory, acquire, and manage zebrafish data, was used to collect developmental endpoints as either present or absent (i.e., binary responses were recorded). If mortality occurred for an embryo (at either 24 or 120 hpf), the non-mortality endpoints were not measured.

Compound	outcome	AC50
CCCCCCCCC(F)(F)C(F)(F)C(F)(F)C(F)(F)C(F)(F)C(F)(F)F	inactive	
C=CC(=O)OCC(F)(F)C(F)(F)C(F)(F)C(F)(F)COC(=O)C=C		28.1 µM (active)
O=C(O)C(F)(F)C(F)(F)OC(F)(F)F	inactive	
O=C(O)C(F)(OC(F)(F)C(F)(OC(F)(F)C(F)(OC(F)(F)C(F)(F)C(F)(F)F)C(F)(F)F)C(F)(F)F)C(F)(F)F (stereo not given)	inactive	
OCCCC(F)(F)C(F)(F)C(F)(F)F	inactive	
O=C(CC(=O)C(F)(F)C(F)(F)F)C(F)(F)F	inactive	
N=C(N)C(F)(F)C(F)(F)C(F)(F)C(F)(F)C(F)(F)C(F)(F)C(F)(F)F	inactive	
FC(F)(F)C(F)(F)C(F)(F)C(F)(F)C(F)(F)CCI	inactive	
O=C(O)C(F)(F)C(F)(F)C(F)(F)C(F)(F)C(F)(F)C(F)(F)C(F)(F)C(F)(F)C(F)(F)C(F)(F)C(F)(F)C(F)(F)C(F)(F)F	inactive	
C=CC(F)(F)C(F)(F)C(F)(F)C(F)(F)C(F)(F)C(F)(F)C(F)(F)C(F)(F)F	inactive	
C=CC(=O)OCC(F)(F)C(F)(F)C(F)(F)C(F)(F)C(F)(F)C(F)(F)C(F)(F)F	inactive	
FC(F)(F)C(F)(F)C(F)(F)C(F)(F)C(F)(F)C(F)(F)C(F)(F)C(F)(F)CCS	inactive	
FC1CC(F)(F)C(F)(F)C1(F)F (stereo not given)	inactive	
O=S(=O)(OCCOC(F)(F)F)C(F)(F)F	inactive	
O=C(O)C(F)(F)C(F)(F)F	inactive	
O=C(O)C(F)(F)C(F)(F)C(F)(F)C(F)(F)F	inactive	
OCC(F)(F)C(F)(F)C(F)(F)C(F)(F)C(F)(F)C(F)F	inactive	
OCC(F)(F)C(F)(F)C(F)(F)C(F)(F)C(F)(F)C(F)(F)F	inactive	
FC(F)(F)C(F)(F)CNCC(F)(F)C(F)(F)F	inactive	
CCO[Si](CCC(F)(F)C(F)(F)C(F)(F)C(F)(F)C(F)(F)C(F)(F)F)(OCC)OCC	inactive	

Compound	outcome	AC50
C=CC(F)(F)C(F)(F)C(F)(F)C(F)(F)C(F)(F)C(F)(F)C(F)(F)C(F)(F)C=C	inactive	
O=C(O)C(F)(F)C(F)(F)C(F)(F)F	inactive	
FC(F)(F)C(F)(F)C(F)(F)N(C(F)(F)C(F)(F)C(F)(F)F)C(F)(F)C(F)(F)C(F)(F)F	inactive	
FC(F)(F)C(F)(F)C(F)(F)C(F)(F)C(F)(F)C(F)(F)C(F)(F)C(F)(F)F	inactive	
FC(F)(F)C(F)(F)C(F)(F)C(F)(F)CCI	inactive	
C=C(C)C(=O)OCC(F)(F)C(F)(F)C(F)(F)F	inactive	
C=C(C)C(=O)OCCC(F)(F)C(F)(F)C(F)(F)C(F)(F)C(F)(C(F)(F)F)C(F)(F)F	inactive	
C=C(C)C(=O)OCC(F)(F)C(F)(F)C(F)(F)C(F)(F)C(F)(F)C(F)(F)C(F)(F)F	inactive	
Cc1ccc(S(=O)(=O)OCC(F)(F)C(F)(F)C(F)(F)C(F)(F)C(F)(F)C(F)F)cc1	inactive	
FC(F)(F)C(F)(F)C(F)(F)CI	inactive	
O=C(O)C(F)(F)C(F)(F)C(F)F	inactive	
O=P(O)(O)OCCC(F)(F)C(F)(F)C(F)(F)C(F)(F)C(F)(F)C(F)(F)F		57.9 µM (active)
O=C(O)C=C(C(F)(F)F)C(F)(F)F	inactive	
NC(=O)C(F)(F)C(F)(F)C(F)(F)C(F)(F)F	inactive	
FC(F)(F)C(F)(F)C(F)(F)C(F)(F)C(F)(F)C(F)(F)C(F)(F)I	inactive	
O=C(O)C(F)(F)C(F)(F)C(F)(F)C(F)(F)C(F)(F)C(F)(F)C(F)(F)C(F)(F)Cl	inactive	
O=C(O)C(F)(F)C(F)(F)C(F)(F)C(F)(F)C(F)(F)C(F)(F)C(F)(F)C(F)(F)C(F)(F)C(F)(F)C(F)(F)C(F)(F)F	inactive	
FC(F)(F)C(F)(F)C(F)(F)C(F)(F)C(F)(F)C(F)(F)CC1CO1 (stereo not given)	inactive	
O=C(O)C(F)(OC(F)(F)C(F)(OC(F)(F)C(F)(F)C(F)(F)F)C(F)(F)F)C(F)(F)F (stereo not given)	inactive	
CC(C)(C)C(=O)CC(=O)C(F)(F)C(F)(F)C(F)(F)F	inactive	

Reference: PubChem BioAssay (EPA / NIEHS)
